From PubChem BioAssay (NCATS)
Inconclusive results are not listed. The source made the active and inactive calls. Unless noted, the call rests on the fitted dose curve; in most records, active means well fitted curve in the direction sought with a large enough effect; inconclusive means small, poorly fitted or top-dose-only effect, or another doubt; inactive means no such curve, though single readings can be large; an effect the other way counts as inactive or inconclusive.

How the values were obtained:
[1] = qHTS profiling for inhibitors of Plasmodium falciparum (DD2) proliferation (AID 743323; call rule not given here); details: lower = more inhibition; at 28.7 µM (top of the series) unless noted
In short: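 SYBR Green fluorescence (ex 485, em 535 nm) of lysed cultures gives parasite DNA content; wells normalized to artemisinin (0.29 uM) and DMSO controls. Infected red cells: 0.3% parasitemia, 2.5% hematocrit, 72 h, 37 C.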

[2] = qHTS profiling for inhibitors of Plasmodium falciparum (HB3) proliferation (AID 743324); details: Plasmodium falciparum HB3 blood-stage proliferation; at 28.7 µM (top of the series) unless noted;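 further: 100% = DMSO vehicle wells and 0% = artemisinin-treated control wells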
In short: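 SYBR Green fluorescence (485 ex/535 em) of lysed cultures, incubated overnight at room temperature in the dark, quantifies parasite DNA. Infected erythrocytes at 0.3% parasitemia and 2.5% hematocrit were exposed 72 h; values normalized to DMSO and 0.29 uM artemisinin controls.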

[3] = qHTS profiling of the MIPE4 collection as inhibitors of Plasmodium falciparum (3D7) proliferation (AID 743344; call rule not given here;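 further: scaled between DMSO vehicle wells and 0.29 µM artemisinin as full inhibition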); details: P. falciparum 3D7 in erythrocytes, SYBR Green DNA fluorescence, 72 h; at 28.5 µM (top of the series) unless noted
In short: (§1)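 Parasite DNA was quantified by SYBR Green I fluorescence (ex 485, em 535 nm) after overnight lysis in saponin/Triton buffer at room temperature. Cultures at 0.3% parasitemia and 2.5% hematocrit were first exposed to compound for 72 h at 37 C; signals were normalised to artemisinin (0.29 uM) and vehicle wells.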

[4] = qHTS profiling of the MIPE4 collection as inhibitors of Plasmodium falciparum (DD2) proliferation (AID 743345; call rule not given here); details: P. falciparum Dd2 in erythrocytes, SYBR Green DNA, 72 h; at 28.5 µM (top of the series) unless noted
In short: as §1

[5] = qHTS profiling of the MIPE4 collection as inhibitors of Plasmodium falciparum (DD2) proliferation (Rep 2) (AID 743346; call rule not given here); details: P. falciparum Dd2 in erythrocytes, SYBR Green DNA, 72 h; at 28.5 µM (top of the series) unless noted
In short: as §1

[6] = qHTS profiling of the MIPE4 collection as inhibitors of Plasmodium falciparum (HB3) proliferation (AID 743347; call rule not given here;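 further: plate controls were DMSO vehicle wells for no effect and artemisinin wells for full effect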); details: P. falciparum HB3 in erythrocytes, SYBR Green DNA, 72 h; at 28.5 µM (top of the series) unless noted
In short: as §1

[7] = High-throughput drug toxicity screening in the BPDCN cell line Gen2.2 (AID 1224824; call rule not given here;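 further: cells exposed to compounds for 48 h before reading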); details: Gen2.2 BPDCN cells; at 45.8 µM (top of the series) unless noted
In short: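 CellTiter-Glo luminescence after 48 h compound exposure of Gen2.2 cells; percent activity set with DMSO as 100% and bortezomib (9.2 uM final) as 0%. Cells seeded at 500 per well, RPMI + 10% FBS, 37 °C.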

[8] = High-throughput drug toxicity screening in the BPDCN cell line Cal-1 (AID 1224825; call rule not given here); details: Cal-1 BPDCN cell viability, qHTS; at 45.8 µM (top of the series) unless noted
In short: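 CellTiter-Glo luminescence after 48 h compound exposure; percent activity scaled with DMSO as 100% and bortezomib (9.2 uM final) as 0%. Cal-1 cells seeded at 500/well in RPMI, 10% FBS, no phenol red.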

[9] = qHTS assay for measurement of the activity of small molecule inhibitors on Zika virus induced Caspase-3 activity in human iPSC derived neural progenitor cells (hNPCs) (AID 1224857); further: nearly all actives have a fitted effect of over 65% in size; further: potency means the concentration at half of the fitted maximal effect
In short: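 After overnight (16–20 h) culture at 350 cells/well, hNPCs get compound, then ZIKV 2 FFU/cell one hour later. Six hours on, Caspase-Glo 3/7 is added and luminescence measured.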

[10] = qHTS assay for measurement of the activity of small molecule inhibitors on Zika virus induced Caspase-3 activity in human astrocytoma cells (AID 1224859);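 further: plate controls were ZIKV-infected untreated cells for no effect and uninfected cells for full effect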
In short: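 Inhibition of Zika-induced caspase-3/7 activity: SNB-19 cells, 1 h compound pretreatment, ZIKV 2 FFU/cell for 6 h at 37 C, Caspase-Glo luminescence read-out.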

[11] = qHTS Screen of the MIPE 4.0 Collection Against Ewings Sarcoma (RDES) (AID 1259252); further: nearly all actives have a fitted effect of over 35% in size; further: potency means the concentration at half of the fitted maximal effect
In short: (§2)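 Viability screen: 48 h incubation at 37C, 95% humidity, 5% CO2 with serially titrated compound, followed by CellTiter-Glo readout.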

[12] = qHTS Screen of the MIPE 4.0 Collection Against Ewings Sarcoma (TC71) (AID 1259253); further: nearly all actives have a fitted effect of over 40% in size; further: potency means the concentration at half of the fitted maximal effect
In short: as §2

[13] = qHTS Screen of the MIPE 4.0 Collection Against Ewings Sarcoma (EW8) (AID 1259255); further: nearly all actives have a fitted effect of over 35% in size; further: potency means the concentration at half of the fitted maximal effect;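 on viability: 100% = DMSO-treated cells and 0% = medium-only wells without cells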
In short: as §2

[14] = Identifying Small Molecule Inhibitors of Pancreatic Cancer Stem Cells (A2780, Spheroid) (AID 1259357); details: Potency: A2780 spheroid viability;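 further: spheroids pre-formed over 14 days in stem cell medium on hydrogel; compound exposure lasted 48 h before the ATP luminescence read; 100% = DMSO treated cells and 0% = wells without cells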
In short: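 Endpoint: ATP-based luminescence, 48 h drug exposure. Bortezomib at 9.2 uM final as full-kill control; DMSO vehicle as negative control; activity normalized between vehicle and cell-free wells.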

[15] = Identifying Small Molecule Inhibitors of Pancreatic Cancer Stem Cells (Panc1, Adherent) (AID 1259362); details: Potency: viability;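 further: compound exposure lasted 48 h before the viability read; plate controls were DMSO-treated cells for no effect and cell-free media wells for full effect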
In short: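 Adherent (2D) versus sphere (3D) formats; spheres generated 14 d in SCM beforehand. Compound transferred by pin tool after 4 h, 48 h incubation, CellTiter-Glo endpoint.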

[16] = qHTS Screen of the MIPE 4.0 Collection Against Ewings Sarcoma (TC32) (AID 1259256);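 further: 100% = DMSO-treated cells and 0% = medium-only wells without cells; nearly all actives have a fitted effect of over 45% in size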
In short: as §2

[17] = qHTS assay to identify small molecule inhibitors of chordoma cells - UCH-2 (AID 1259356); further: on the % scale 0 is the no-effect control and ±100 the full control effect

SMILES | activity, percent of control [1] [%] | remaining proliferation (% of control), lower = more inhibition [2] [%] | parasite growth, % of DMSO control [3] [%] | parasite growth remaining, % of DMSO control (lower = more inhibition) [4] [%] | parasite growth, % of control (lower = inhibition) [5] [%] | growth, % of control [6] [%] | cell viability, % of control (lower = more cytotoxic) [7] [%] | viability (% of control) [8] [%] | Potency [9] | Potency [10] | Potency [11] | Potency [12] | Potency [13] | Potency [14] | Potency [15] | Potency [16] | outcome [17]
CCCCCCCCCCCCCC(=O)N[C@H](CO)[C@H](O)c1ccc([N+](=O)[O-])cc1 | 82.3 | 73.2 | 55.9 | 85.8 | 33 | 24.3 | 1.84 | 5.68 | inactive | inactive | inactive | inactive | inactive | inactive | inactive |  | 
CC(=O)OCC(=O)[C@@]12OC(C)(C)O[C@H]1C[C@H]1[C@@H]3C[C@H](F)C4=CC(=O)C=C[C@]4(C)[C@@]3(F)[C@@H](O)C[C@@]12C |  |  | 51.9 | 82.3 | 35.9 | 61.2 | 76.3 | 56.5 | inactive | inactive | inactive | inactive | inactive |  |  | inactive | 
O=C(c1ccc(C(=O)N2CCC(N3CCCC3)CC2)c(Nc2ccccc2)c1)N1CCC(N2CCCC2)CC1 |  |  | 80.6 | 66.3 | 33.2 | 82.3 | 483 | 113 | inactive | inactive | 16.6 µM (active) | 7.43 µM (active) | 6.62 µM (active) |  |  |  | 
C[C@]12CCC3=C4CCC(=O)C=C4CC[C@@H]3[C@H]1CC[C@@]2(O)CC#N |  |  | 92.8 | 97.5 |  | 93 | 106 | 107 | inactive | inactive | inactive | inactive | inactive |  |  | inactive | 
OC1CCC(Nc2ncc3nc(Nc4c(F)cc(F)cc4F)n([C@@H]4CCOC4)c3n2)CC1 (some centres not stated) |  |  | 38.4 | 84.7 | 59.6 | 43.4 | 62.2 | 13.2 | inactive | inactive | 18.7 µM (active) | 10.5 µM (active) | 9.35 µM (active) |  |  |  | 
CC(C)=CCCC(C)=CCCC(C)=CCCC(C)=CCCC(C)=CCCC(C)=CCCC(C)=CCCC(C)=CCCC(C)=CCO |  |  | 95.7 | 17.5 | 99.4 | 100 | 132 | 121 | inactive | inactive | inactive | inactive | inactive |  |  |  | 
CNC1[C@H](O)C(O[C@@H]2C(O)C(O[C@H]3O[C@H]([C@@H](C)NC)CC[C@H]3N)[C@@H](N)C[C@H]2N)OC[C@]1(C)O (some centres not stated) |  |  |  |  |  | 99.6 | 116 | 101 | 18.7 µM (active) | inactive | inactive | inactive | inactive |  |  | inactive | 
NCC1CCC(C(=O)O)CC1 (configuration not stated) |  |  | 428 | 105 | 104 | 159 | 110 | 115 | inactive | inactive | inactive | 9.35 µM (active) | inactive |  |  |  | inactive
